TLR4-MyD88 BLA: blocks binding of human TLR4 to MyD88. O00206+Q99836. HeLa CL3-4 TLR4/MyD88 BLA complementation, FRET ratio. inhibition, % at 8.4 µM. hit rate 0.18% among 200,000. AID 861; in the data active = inhibition above about 25%
HSF1 inhib: HSF1 inhibition | hit rate 0.77% among 300,000 | NIH3T3-HGL HSE-luciferase, MG132-induced, luminescence 8 h; stronger effect = lower value | activity change, negative = inhibition, % at 7.5 µM (by protocol);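 active = more than half of replicate wells show activity change below -50%, luminescence cut by over half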;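 also: luciferase reports HSF-1 transcriptional activity via heat shock element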
HSF1 activator: increases HSF-1 driven luciferase reporter signal; hit rate 1.7% among 300,000; NIH3T3-HGL HSF-1 luciferase reporter, MG132, 8 h; 100% = twice DMSO control signal; AID 504408; activation, % at 9 µM;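 active = mean replicate activation of at least 50% with a set share of replicates each reaching 50%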
TLR9-MyD88 block: TLR9-MyD88 interaction inhibition | Q9NR96+Q99836 | CHO BLA complementation TLR9-MyD88, CCF4 FRET ratio | inhibition, % at 4.98 µM | hit rate 0.21% among 340,000;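 active = inhibition above the mean over all tested compounds plus 3 SD, cut at about 21% in these data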
NOD2-RIPK2 inh: NOD2-RIPK2 protein interaction inhibition; O43353; CHO BLA complementation NOD2-RIPK2, CCF4 ratio; inhibition, % at 4.98 µM; hit rate 0.38% among 360,000; AID 624267; in the data active = inhibition above about 21%
TLR9-MyD88 cf: TLR9-MyD88 interaction inhibition, confirmation. shares compounds with TLR9-MyD88 block. CHO TLR9/MyD88 BLA complementation, CCF4 FRET ratio. inhibition, % at 4.98 µM. hit rate 51% among 680. AID 540250;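 active = mean inhibition across three repeats above about 21% taken from the earlier screen, limit read from the data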;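 also: blue over green emission ratio reports constitutive TLR9 MyD88 association via BLA complementation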
Target sequence (Q9NR96 whole entry, looked up): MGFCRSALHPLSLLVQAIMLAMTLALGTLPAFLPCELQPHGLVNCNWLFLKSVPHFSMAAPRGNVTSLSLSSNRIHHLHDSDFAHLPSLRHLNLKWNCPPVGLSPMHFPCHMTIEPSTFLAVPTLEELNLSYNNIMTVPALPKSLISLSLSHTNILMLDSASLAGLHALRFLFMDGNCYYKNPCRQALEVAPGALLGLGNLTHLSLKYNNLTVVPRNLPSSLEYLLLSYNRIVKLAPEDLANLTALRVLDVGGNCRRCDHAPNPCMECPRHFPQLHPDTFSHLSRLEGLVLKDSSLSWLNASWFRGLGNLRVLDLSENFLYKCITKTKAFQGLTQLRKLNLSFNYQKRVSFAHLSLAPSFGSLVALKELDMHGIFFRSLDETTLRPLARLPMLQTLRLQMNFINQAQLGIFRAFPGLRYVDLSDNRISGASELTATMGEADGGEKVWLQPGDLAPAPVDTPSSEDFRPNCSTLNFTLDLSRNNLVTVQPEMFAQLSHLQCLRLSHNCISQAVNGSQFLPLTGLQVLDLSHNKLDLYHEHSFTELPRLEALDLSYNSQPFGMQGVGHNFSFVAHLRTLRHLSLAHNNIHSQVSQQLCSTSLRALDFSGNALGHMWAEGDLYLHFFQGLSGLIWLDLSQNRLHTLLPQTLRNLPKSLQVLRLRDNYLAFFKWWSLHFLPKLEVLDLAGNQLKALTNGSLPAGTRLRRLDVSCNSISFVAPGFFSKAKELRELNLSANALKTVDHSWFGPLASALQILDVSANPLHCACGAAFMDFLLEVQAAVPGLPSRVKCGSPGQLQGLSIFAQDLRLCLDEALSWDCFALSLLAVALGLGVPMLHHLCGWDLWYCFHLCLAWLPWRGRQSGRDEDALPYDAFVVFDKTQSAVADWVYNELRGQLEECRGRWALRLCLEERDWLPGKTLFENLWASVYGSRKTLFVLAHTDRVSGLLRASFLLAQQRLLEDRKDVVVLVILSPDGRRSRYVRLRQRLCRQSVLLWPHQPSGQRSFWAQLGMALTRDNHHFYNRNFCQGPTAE
BLA counter-1: non-selective beta-lactamase inhibitors in TLR9-MyD88 counter-screen. CHO-BLA cells, CCF4 FRET ratio, BLA reporter. inhibition, % at 4.98 µM. shares compounds with TLR9-MyD88 block. hit rate 7% among 680. AID 540251;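 active = mean inhibition above a 50% cutoff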;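 also: counterscreen of TLR9-MyD88 hits on CMV-driven BLA in CHO-K1 cells; higher means less blue over green ratio so more BLA blockade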
TLR9 CHO cytotox: CHO cell toxicity counter-screen for TLR9-MyD88 inhibitors; shares compounds with TLR9-MyD88 block; TLR9-MyD88 CHO cells cytotoxicity, luminescence; inhibition, % at 4.98 µM; hit rate 39% among 680; AID 588336; in the data active = inhibition above about 11%
NOD2 RIPK2 conf: NOD2-RIPK2 interaction inhibition confirmed | shares compounds with NOD2-RIPK2 inh | CHO cells, NOD2-RIPK2 BLA complementation, CCF4 FRET | inhibition, % at 4.98 µM | hit rate 70% among 1,200;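 active = mean inhibition across replicates above a set limit taken from the earlier primary screen, cut at about 21% in these data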
BLA counter-2: hits BLA reporter in NOD2-RIPK2 inhibitor counterscreen. shares compounds with NOD2-RIPK2 inh. inhibition, % at 4.98 µM. hit rate 57% among 1,200. AID 624371. CHO BLA reporter, CCF4 FRET ratio;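 active = mean inhibition above the low-control mean inhibition plus three low-control SD, cut at about 11% in these data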
Hits are given with their value; - = inactive; . = not tested or not shown. Rows were chosen to be rich in hits. Some 2.4% of all compounds tested hit in one or more screens of this group.

SMILES | TLR4-MyD88 BLA | HSF1 inhib | HSF1 activator | TLR9-MyD88 block | NOD2-RIPK2 inh | TLR9-MyD88 cf | BLA counter-1 | TLR9 CHO cytotox | NOD2 RIPK2 conf | BLA counter-2
Nc1ccc(C#Cc2ccc3c(=O)c4ccccc4oc3c2)cc1 | . | - | - | 74 | 67 | 64 | 70 | - | 78 | 84
O=C(Nc1ccc(S(=O)(=O)Nc2cnc3ccccc3n2)cc1)c1ccc([N+](=O)[O-])cc1Cl | . | - | - | - | - | . | . | . | . | .
O=C(CN1C(=O)NC2(CCCCC2)C1=O)Oc1ccc2c(C(F)(F)F)cc(=O)oc2c1 | . | - | - | 43 | 67 | 36 | - | - | 63 | 67
COc1ccc2c(c1)CCC1C2=NN(/C(C)=C\C(C)=O)C1c1ccc(F)cc1 (centres undefined) | - | - | - | - | - | . | . | . | . | .
CC(C)(C)OC(=O)N1CCC[C@H]1c1nnc(SCc2cccc(Cl)c2)o1 | . | - | - | - | - | . | . | . | . | .
CCOc1cc(/C=C/c2nc3cc(C)c(C)cc3s2)ccc1OCC(=O)N1CCOCC1 | - | - | - | - | - | . | . | . | . | .
COc1ccc2nc(C)cc(NCc3ccc(F)cc3)c2c1 | . | - | - | 38 | 24 | 22 | - | 30 | 45 | 44
CC(=O)Oc1ccc2cc(-c3nc4ccccc4n3C)c(=O)oc2c1 | - | - | - | 22 | 39 | - | - | - | 38 | 59
Cc1nnc(N2C(=O)c3cccc4c([N+](=O)[O-])ccc(c34)C2=O)s1 | . | - | - | 80 | 91 | 67 | 84 | 58 | 93 | 87
CCCNC(=O)c1nnsc1S(=O)c1ccc(Cl)cc1 (centres undefined) | - | -96 | - | 48 | 80 | 49 | - | 100 | 85 | 25
Cc1ccccc1-c1nnc(-c2ccccc2)o1 | - | - | - | - | - | . | . | . | . | .
CC(=O)OCCNc1cc(Sc2nc3ccccc3[nH]2)c2nonc2c1[N+](=O)[O-] | - | - | - | 56 | 89 | 60 | - | 99 | 90 | 38
O=C(O)Cc1ccc(C(=O)c2ccc(Cl)cc2)s1 | - | - | - | - | - | . | . | . | . | .
CN(C)S(=O)(=O)Oc1cccc(C(=O)Nc2ccc(Cl)c(Cl)c2)c1 | - | - | - | - | - | . | . | . | . | .
Cc1cc(OCC(=O)OCC(=O)N(C)C2CCS(=O)(=O)C2)ccc1Cl (centres undefined) | . | . | . | - | - | . | . | . | . | .
CCCNC(=O)c1nnsc1S(=O)(=O)c1ccc(Cl)cc1 | - | . | . | 35 | 84 | 37 | - | 99 | 85 | 23
COc1ccccc1CNC(=O)CN1C(=O)c2cccc(N)c2C1=O | . | - | - | 36 | 31 | - | - | - | 46 | 49
CC(=O)N(CCC(c1ccccc1)c1ccco1)Cc1cccs1 (centres undefined) | - | - | - | - | - | . | . | . | . | .
Cc1ccc([C@H]2C[C@@H](O)[C@H](n3cc(C4CC4)nn3)CN2CC2CCCCC2)cc1 | . | . | . | - | - | . | . | . | . | .
CCn1c(C)cc(C(=O)COC(=O)c2cccnc2SC)c1C | . | . | . | - | - | . | . | . | . | .
CC(C)CCN1C(=O)c2cccc3c(N)ccc(c23)C1=O | . | - | - | 55 | 70 | 33 | - | - | 64 | 70
CNC(=O)c1nnsc1S(=O)c1ccc(Cl)cc1 (centres undefined) | - | - | 73 | 46 | 57 | 51 | - | 97 | 54 | 28
Cc1ccc(NC(=O)Cc2nc(-c3c[nH]c(C(=O)N4CCCC4)c3)cs2)c(C)c1 | . | . | . | - | - | . | . | . | . | .
COc1cc2oc3cc(C#Cc4ccc(N)cc4)ccc3c(=O)c2cc1OC | . | - | - | 38 | 26 | 40 | - | - | 54 | 58
c1ccc(Oc2ccc(-c3ccn[nH]3)cc2)cc1 | . | - | - | - | - | . | . | . | . | .
SMILES | TLR4-MyD88 BLA | HSF1 inhib | HSF1 activator | TLR9-MyD88 block | NOD2-RIPK2 inh | TLR9-MyD88 cf | BLA counter-1 | TLR9 CHO cytotox | NOD2 RIPK2 conf | BLA counter-2
Cc1cccc(N2C(=O)c3cccc4c(N)ccc(c34)C2=O)c1 | . | - | - | 32 | 35 | - | - | - | 37 | 44
CC(=O)Nc1ccc(Sc2ccccc2C(=O)O)cn1 | . | - | - | - | - | . | . | . | . | .
O=C(N[C@@H](Cc1ccccc1)C(=O)OCc1ccccc1)c1ccco1 | . | . | . | - | - | . | . | . | . | .
CCN(CC)c1ccc(/C=C2/SC(=O)N(C(C)C)C2=O)o1 | - | - | 209 | 31 | 65 | - | - | 61 | 27 | 15
COc1ccc(OC)c(C=Cc2ccc([N+](=O)[O-])cc2)c1 | . | . | . | 34 | 43 | 26 | - | - | 46 | 53
O=C(C#Cc1ccccc1)c1ccco1 | . | -96 | - | 30 | 78 | 48 | - | 97 | 83 | 18
COc1cc(/C=C(\C#N)c2nc3ccc(C)cc3[nH]2)cc([N+](=O)[O-])c1O | - | . | . | - | - | . | . | . | . | .
COc1ccccc1N1CCN(C(CNS(=O)(=O)c2cccs2)c2cccnc2)CC1 (centres undefined) | - | - | - | - | - | . | . | . | . | .
COc1ccc(/C=N/Nc2ccc([N+](=O)[O-])cc2)cc1O | . | - | - | 37 | 28 | 28 | - | - | 43 | 47
Cn1c(SCC(=O)NCC2CCCO2)nc2c(c1=O)SCC2 (centres undefined) | . | - | - | - | - | . | . | . | . | .
Cc1cc(C(=O)CSc2nc(N)cc(=O)[nH]2)c(C)n1CC1CCCO1 (centres undefined) | . | . | . | - | - | . | . | . | . | .
CCCCCCSc1cc(-c2nc3cnccn3c2NCCCC)ccc1OC | . | . | . | 41 | 44 | 26 | - | 14 | 40 | 52
NC[C@@]12CCCC1C1CCC2C1 (some centres undefined) | - | - | - | . | . | . | . | . | . | .
COc1ccc(N(C(=O)c2snc(C(N)=O)c2N)C(C(=O)NCC2CCCO2)c2ccc3ncccc3c2)cc1OC (centres undefined) | . | - | - | - | - | . | . | . | . | .
COc1cc2nc(CN3CCN(S(=O)(=O)c4cc(C)ccc4C)CC3)[nH]c(=O)c2cc1OC | . | . | . | - | - | . | . | . | . | .
Cn1c(N)c(C(=O)COC(=O)/C=C/c2cccc(Cl)c2)c(=O)n(C)c1=O | . | . | . | - | - | . | . | . | . | .
O=C(/C=C/c1cccc(Cl)c1)c1ccc([N+](=O)[O-])o1 | . | - | - | 26 | 52 | 21 | - | 96 | 88 | 19
COc1ccccc1N(C(C)=O)C1=C(Cl)C(=O)c2ccccc2C1=O | . | . | . | 65 | 90 | 86 | - | 102 | 96 | 51
Cc1ccc(SCc2nc(-c3ccncc3)no2)cc1 | - | - | - | - | - | . | . | . | . | .
